Test [1] relates to Plasmodium falciparum Sir2 (PF13_0152, Sir2A). The test can be described thus: Plasmodium falciparum Sir2A binding compounds – biochemical, small-molecule microarray, 635 nm fluorescence, primary screen (AID 1098).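 Also: score merges spot fluorescence intensity with its signal-to-noise ratio.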 Conditions: fluorescence 635 nm, higher = more signal.
The nature of test [2]: probe aDKK1 binding to arrayed compounds – biochemical, biotinylated probe, 635/667 nm fluorescence, primary screen (AID 1099).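 Also: score merges 667nm spot fluorescence with signal to noise across triplicate slides.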 The note with it: small-molecule microarray, higher = more signal.
Test [3] can be described thus: probe aCHRDL2 binding to arrayed compounds – biochemical, biotinylated probe, 635/667 nm fluorescence, primary screen (AID 1100). The note with it: small-molecule microarray, higher = more signal.
The nature of test [4]: change in splice reporter luminescence, either direction, cell-based, HEK293, spliceosome inhibition project, primary screen (AID 1101).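 Also: HEK293 cells carrying a splicing-competent luciferase reporter gene; test concentration not given here.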 Conditions: HEK293 splicing luciferase reporter, 24 h, higher = more signal, called active from +8 up or from −8 down. A general note: In a reporter assay the amount or activity of a reporter protein is the signal.
The target in test [5] is Fibroblast growth factor 10 (Homo sapiens) (UniProt O15520). Kind of test: compounds binding fibroblast growth factor 10 – biochemical, small-molecule microarray, 635 nm fluorescence, primary screen (AID 1102). The note with it: FGF10 binding, fluorescence 635 nm, higher = more signal.
Chain of Fibroblast growth factor 10 (Homo sapiens) (O15520 whole entry, looked up): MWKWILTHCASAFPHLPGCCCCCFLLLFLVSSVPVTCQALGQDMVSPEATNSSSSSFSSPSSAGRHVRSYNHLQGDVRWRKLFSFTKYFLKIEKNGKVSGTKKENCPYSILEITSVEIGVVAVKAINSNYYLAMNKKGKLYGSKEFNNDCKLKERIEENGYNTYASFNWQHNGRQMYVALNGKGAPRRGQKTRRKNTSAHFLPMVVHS
The subject of test [6] is glycogen synthase kinase-3 (GSK3A per assay name; protocol says GSK3B). Kind of test: compounds binding glycogen synthase kinase-3 – biochemical, small-molecule microarray, 635 nm fluorescence, GSK3A, primary screen (AID 1103). Also: the record names both GSK3A and GSK3B. Conditions: fluorescence 635 nm, higher = more signal.
Test [7] has as its target Epidermal growth factor receptor (Homo sapiens) (UniProt P00533). Kind of test: compounds binding epidermal growth factor receptor – biochemical, small-molecule microarray, 635 nm fluorescence, primary screen (AID 1104).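 Also: score merges 667 nm emission intensity with spot signal to noise over triplicate slides.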 The note with it: EGFR binding, higher = more signal.
In test [8] the target is Follistatin-related protein 3 (Homo sapiens) (UniProt O95633). The test can be described thus: compounds binding follistatin-related protein 3 – biochemical, small-molecule microarray, 635 nm fluorescence, primary screen (AID 1105).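 Also: score merges emission near 667 nm and signal to noise per printed spot across three slides.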 The note with it: FSTL3 binding, higher = more signal.
Chain of Follistatin-related protein 3 (Homo sapiens) (O95633 whole entry, looked up): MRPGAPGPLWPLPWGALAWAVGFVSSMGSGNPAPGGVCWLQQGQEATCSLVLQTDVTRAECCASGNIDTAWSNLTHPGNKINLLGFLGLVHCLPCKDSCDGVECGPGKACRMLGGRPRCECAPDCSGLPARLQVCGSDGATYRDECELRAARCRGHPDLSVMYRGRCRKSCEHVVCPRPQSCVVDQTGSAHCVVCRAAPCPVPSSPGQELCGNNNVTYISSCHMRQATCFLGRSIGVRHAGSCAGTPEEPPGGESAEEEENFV
For test [9], the target named is Dickkopf-related protein 1 (Homo sapiens) (UniProt O94907). The test can be described thus: small molecules binding DKK1 protein – biochemical, small-molecule microarray, 635 nm fluorescence scan, primary screen (AID 1106).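 Also: score merges emission near 667 nm with signal to noise over three replicate slides.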 The note with it: higher = more signal.
Chain of Dickkopf-related protein 1 (Homo sapiens) (O94907 whole entry, looked up): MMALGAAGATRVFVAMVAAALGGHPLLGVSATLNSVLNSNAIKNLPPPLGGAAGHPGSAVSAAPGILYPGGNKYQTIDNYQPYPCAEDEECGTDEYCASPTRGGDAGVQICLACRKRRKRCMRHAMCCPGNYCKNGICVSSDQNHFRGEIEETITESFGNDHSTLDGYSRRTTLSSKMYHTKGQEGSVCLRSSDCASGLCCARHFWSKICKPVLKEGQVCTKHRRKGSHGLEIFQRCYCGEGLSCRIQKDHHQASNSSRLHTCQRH
The subject of test [10] is Inhibin beta A chain (activin A). Kind of test: small molecules binding activin A – biochemical, small-molecule microarray, 635 nm fluorescence scan, primary screen (AID 1107).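 Also: mouse activin A protein probed at 4.33 µg/mL on printed slides; score merges bound-protein fluorescence near 667 nm with spot signal-to-noise.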 The note with it: INHBA, higher = more signal.
Test [11] has as its system Human papillomavirus type 1a protein E7 (residues 44-93). The test can be described thus: small molecules binding HPV E7 44-93 – biochemical, small-molecule microarray, residues 44-93, 635 nm fluorescence, primary screen (AID 1108).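 Also: E7 fragment applied at 1 µg/mL in TBST for 1 h at 4 C; score combines spot fluorescence with its signal to noise ratio.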 The note with it: fluorescence 635 nm, higher = more signal.
Test [12] is described as follows: hepatitis C replication reporter changes, two-sided – Huh7 cells, luciferase reporter, HCV replication inhibitor project, primary screen (AID 1109).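 Also: huh7 hepatoma cells harbouring a luciferase neomycin HCV replicon reporter; luciferase luminescence as measure of HCV replicon replication; test concentration not given here.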 Conditions: Huh7 HCV replicon luciferase reporter, 48 h; higher = more signal.
Test [13] addresses Left-right determination factor 2 (Homo sapiens) (UniProt O00292). Kind of test: small molecules binding LEFTY2 protein – biochemical, small-molecule microarray, 635 nm fluorescence scan, primary screen (AID 1110). Conditions: higher = more signal.
Test [14] deals with Calmodulin-1 (Homo sapiens) (UniProt P0DP23). The test can be described thus: small molecules binding calmodulin-1 with EGTA – biochemical, small-molecule microarray, Cy5-labelled CALM1, profiling panel (AID 1111).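 Also: labelled calmodulin applied in Tris saline Tween buffer holding calcium plus EGTA and DTT.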 Conditions: Cy5-CALM1 binding fluorescence, higher = more signal.
For test [15] the target is unchanged. The test can be described thus: small molecules binding Ca-loaded calmodulin-1 – biochemical, small-molecule microarray, Cy5-labelled CALM1, plus calcium, artefact control for SMM control-protein annotation, profiling panel (AID 1112).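 Also: score merges spot fluorescence with signal to noise from triplicate slides.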 The note with it: Cy5-CALM1 binding fluorescence, higher = more signal.
Test [16] in a line: probe aWnt5a binding to arrayed compounds – biochemical, biotinylated probe, 635/667 nm fluorescence, primary screen (AID 1113).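 Also: score merges 667 nm fluorescence intensity with signal-to-noise per printed feature.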 Conditions: small-molecule microarray, higher = more signal.
A short description of test [17]: probe aShh binding to arrayed compounds – biochemical, biotinylated probe, 635/667 nm fluorescence, primary screen (AID 1114).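 Also: probe is biotin-labelled aShh protein from a stem cell growth factor screen; measures binding of labelled protein to compounds printed on the slide; score merges feature fluorescence at 667 nm with signal-to-noise.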 Conditions: small-molecule microarray, higher = more signal.
A short description of test [18]: probe aNog binding to arrayed compounds – biochemical, biotinylated probe, 635/667 nm fluorescence, primary screen (AID 1115).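 Also: probe is biotinylated aNog protein used at 0.15 µg/mL for 1 h at 4 C; z-score combines 667 nm fluorescence of each spot with its signal to noise.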 Conditions: small-molecule microarray, higher = more signal.
Test [19] has as its target Torsin-1A-interacting protein 1 (Homo sapiens) (UniProt Q5JTV8). The test can be described thus: compound microarray binding of lysate hLAP1 – cell lysate, small-molecule microarray, COS7 lysate, 635/667 nm fluorescence, primary screen (AID 1116). Conditions: 635 nm fluorescence, higher = more signal.
Test [20] deals with Alpha-bungarotoxin (Bungarus multicinctus) (UniProt P60615). The test can be described thus: compounds binding labelled alpha-BTX control protein – biochemical, small-molecule microarray, Alexa647 label, 635/667 nm fluorescence, artefact control for SMM control protein annotation, profiling panel (AID 1117). Conditions: alpha-BTX-A647 binding fluorescence, higher = more signal.
Chain of Alpha-bungarotoxin (Bungarus multicinctus) (P60615 whole entry, looked up): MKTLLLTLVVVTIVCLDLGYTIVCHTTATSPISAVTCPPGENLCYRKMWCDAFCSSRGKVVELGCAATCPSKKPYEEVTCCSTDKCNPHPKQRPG

SMILES strings stand for the structures. Calls of active or inactive are those of the source.

Chain of Torsin-1A-interacting protein 1 (Homo sapiens) (Q5JTV8 whole entry, looked up): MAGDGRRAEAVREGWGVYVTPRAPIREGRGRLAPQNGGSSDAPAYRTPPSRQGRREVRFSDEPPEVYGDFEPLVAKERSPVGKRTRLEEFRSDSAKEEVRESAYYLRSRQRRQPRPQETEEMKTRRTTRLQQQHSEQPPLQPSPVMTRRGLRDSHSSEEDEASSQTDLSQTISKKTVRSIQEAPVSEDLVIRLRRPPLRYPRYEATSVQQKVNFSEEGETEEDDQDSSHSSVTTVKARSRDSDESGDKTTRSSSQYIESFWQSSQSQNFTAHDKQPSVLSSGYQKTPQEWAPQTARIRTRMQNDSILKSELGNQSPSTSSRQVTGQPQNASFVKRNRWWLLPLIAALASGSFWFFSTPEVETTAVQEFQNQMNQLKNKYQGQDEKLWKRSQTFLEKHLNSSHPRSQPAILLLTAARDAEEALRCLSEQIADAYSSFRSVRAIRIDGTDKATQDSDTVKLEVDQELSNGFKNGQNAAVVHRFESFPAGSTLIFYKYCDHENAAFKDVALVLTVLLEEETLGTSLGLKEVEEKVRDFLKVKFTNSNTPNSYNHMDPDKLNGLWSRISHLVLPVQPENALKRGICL
Chain of Epidermal growth factor receptor (Homo sapiens) (P00533 whole entry, looked up): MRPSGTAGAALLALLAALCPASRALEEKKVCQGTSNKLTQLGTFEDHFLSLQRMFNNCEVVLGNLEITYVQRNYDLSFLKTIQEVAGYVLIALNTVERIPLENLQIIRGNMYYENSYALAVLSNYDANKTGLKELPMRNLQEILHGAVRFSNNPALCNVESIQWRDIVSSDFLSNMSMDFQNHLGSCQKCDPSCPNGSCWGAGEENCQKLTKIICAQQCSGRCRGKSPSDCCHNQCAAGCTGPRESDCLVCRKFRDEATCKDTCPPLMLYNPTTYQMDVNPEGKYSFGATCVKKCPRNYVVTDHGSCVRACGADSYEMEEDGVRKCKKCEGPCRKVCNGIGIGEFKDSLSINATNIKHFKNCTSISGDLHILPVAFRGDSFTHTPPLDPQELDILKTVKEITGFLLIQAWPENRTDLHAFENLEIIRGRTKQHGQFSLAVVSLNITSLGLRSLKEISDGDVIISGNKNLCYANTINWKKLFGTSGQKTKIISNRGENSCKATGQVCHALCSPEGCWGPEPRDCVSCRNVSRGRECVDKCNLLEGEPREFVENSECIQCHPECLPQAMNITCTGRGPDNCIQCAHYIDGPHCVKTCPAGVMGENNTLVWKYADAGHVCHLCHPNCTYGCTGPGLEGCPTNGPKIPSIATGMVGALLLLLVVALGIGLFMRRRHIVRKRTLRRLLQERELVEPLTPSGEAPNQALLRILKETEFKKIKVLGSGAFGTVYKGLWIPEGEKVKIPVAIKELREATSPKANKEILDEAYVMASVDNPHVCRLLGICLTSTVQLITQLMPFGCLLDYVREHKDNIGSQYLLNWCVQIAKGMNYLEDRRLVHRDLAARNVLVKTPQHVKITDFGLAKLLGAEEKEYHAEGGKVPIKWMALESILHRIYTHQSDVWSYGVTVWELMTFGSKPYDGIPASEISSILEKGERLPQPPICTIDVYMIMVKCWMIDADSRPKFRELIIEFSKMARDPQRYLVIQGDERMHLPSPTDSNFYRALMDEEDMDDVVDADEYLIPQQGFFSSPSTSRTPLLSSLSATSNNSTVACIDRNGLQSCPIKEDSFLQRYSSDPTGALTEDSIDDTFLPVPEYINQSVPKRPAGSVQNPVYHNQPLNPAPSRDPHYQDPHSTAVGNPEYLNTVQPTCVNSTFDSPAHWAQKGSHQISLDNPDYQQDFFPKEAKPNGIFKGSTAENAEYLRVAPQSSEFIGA
Chain of Left-right determination factor 2 (Homo sapiens) (O00292 whole entry, looked up): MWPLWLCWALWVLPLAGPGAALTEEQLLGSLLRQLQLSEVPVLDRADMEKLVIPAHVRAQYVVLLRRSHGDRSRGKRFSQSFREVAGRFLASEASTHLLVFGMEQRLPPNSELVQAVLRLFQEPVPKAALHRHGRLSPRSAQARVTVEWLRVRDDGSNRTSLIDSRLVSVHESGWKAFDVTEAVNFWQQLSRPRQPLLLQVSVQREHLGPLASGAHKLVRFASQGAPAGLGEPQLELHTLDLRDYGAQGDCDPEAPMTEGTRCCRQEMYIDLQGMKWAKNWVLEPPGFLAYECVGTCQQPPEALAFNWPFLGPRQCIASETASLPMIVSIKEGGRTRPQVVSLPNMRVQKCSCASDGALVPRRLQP

As to `COCCOC(=O)N1C(=O)[C@@]2(c3cc(C#CC4(O)CCCCCC4)ccc31)[C@H](C(=O)NC[C@H](O)c1ccccc1)[C@H]1C(=O)O[C@H](c3ccccc3)[C@H](c3ccccc3)N1[C@@H]2c1ccccc1OCCO`, the composite z-score in [1] is 1.27; in [2] it was 0.145; in test [3], 0.348; in test [5], 1.15; in test [6] it was 1.31; in [7] it was 0.479. Also, the composite z-score in [8] came out at 1.33; in test [9] it was 0.95; in test [10], 0.158; in test [11], 0.726; in test [13] it was 0.678; in test [14], 1.18. The composite z-score is 0.0465 in test [15]; -0.129 in [16]; 0.699 in [17]; -0.0939 in [18]; 0.945 in test [19]; 1.45 in test [20]. Moreover, the z-score in test [4] is -0.747 (inactive); in test [12], -2.56.

Consider `CCOC(=O)C[C@H]1[C@H](OC(=O)Cc2ccc3c(c2)OCO3)[C@@H](NC(=O)c2ccc3ccccc3c2)c2cc(OCCCO)ccc2N1C(=O)c1ccc2ccccc2n1`, for which the composite z-score in test [1] was 0.114; in test [2], -0.0522; in test [3], -0.0322; in [5] it was 0.18; in [6], 0.0646; in test [7], 0.118. Moreover, the composite z-score in test [8] is 0.161; in test [9], 0.121; in test [10], 0.0739; in [11], -0.13; in test [13] it was 0.0822; in test [14], 1.05. In addition, the composite z-score was 0.691 in test [15]; -0.124 in test [16]; -0.0769 in test [17]; -0.171 in test [18]; 1.15 in [19]; 1.15 in test [20]. Also, the z-score is -3.47 (inactive) in test [4] and -1.43 in [12].

As for `O=C1N(CCS(=O)(=O)c2ccccc2)Cc2ccccc2[C@@H]2OC(c3ccc(OCCCO)cc3)=N[C@]12Cc1ccccc1`, the composite z-score in test [1] was determined as 1.61; in test [2] it was 1.22; in [3], 1.14; in test [5], 1.37; in test [6] it was 1.33; in test [7], 0.267. In addition, the composite z-score worked out at 1.33 in test [8]; 0.797 in [9]; 0.49 in test [10]; 0.427 in test [11]; 0.533 in test [13]; 1.88 in test [14]. For the same molecule, the composite z-score in test [15] is 0.189; in test [16] it was 0.0614; in [17], 0.191; in test [18], 0.998; in test [19], 1.16; in test [20], 2.73. For the same molecule, the z-score in [4] was -0.127 (inactive); in test [12], -1.4.

As to `COC(=O)C1=CC(c2ccc(CO)cc2)=CC(C2CC2)N(C)C=C1C(=O)OC` (stereo not given), the composite z-score in [1] is 1.97; in test [2], 0.341; in test [3], 0.542; in test [5], 0.17; in [6] it was -0.373; in [7], -0.125. For the same molecule, the composite z-score in [8] was -0.172; in [9], 0.466; in test [10] it was 0.606; in test [11] it was -0.139; in [13], -0.246; in test [14], 1.52. In addition, the composite z-score in test [15] was 0.454; in test [16] it was -0.0179; in test [17], 0.111; in [18] it was 0.407; in test [19], 2.82; in [20], 3.09. In addition, the z-score in test [4] was -1.93 (inactive); in test [12], -0.748.

As for `NC(=O)N1C(=O)C2C(C1=O)C1C=C(c3ccc(CO)cc3)C2C(C2CC2)N1Cc1cc2c(cc1Br)OCO2` (stereo not given), the composite z-score in test [1] is 0.105; in test [2], 0.176; in test [3], 0.691; in [5], 0.151; in [6] it was 0.314; in test [7] it was -0.505. Further, the composite z-score is -0.0544 in test [8]; -0.196 in test [9]; 1.34 in [10]; 0.0207 in [11]; -0.254 in test [13]; 0.438 in test [14]. Moreover, the composite z-score in [15] was 0.163; in test [16], -0.124; in test [17], -0.0146; in test [18] it was -0.0689; in [19], 1.11; in test [20] it was 0.55. For the same molecule, the z-score is -0.87 (inactive) in test [4] and -1.03 in [12].

In the case of `O=C(O)[C@H]1C[C@H]2C(=O)N[C@@H](Cc3ccccc3)C(=O)N2[C@H]1c1ccc(O)cc1`, the composite z-score in test [1] is 1.56; in test [2], 0.844; in test [3] it was 0.913; in test [5], -0.349; in test [6], 0.661; in [7], -0.502. The composite z-score in test [8] was -0.192; in [9], -0.0944; in test [10], 0.945; in test [11], -0.067; in test [13] it was -0.307; in test [14], -0.195. The composite z-score in [15] was 0.504; in test [16] it was -0.0678; in test [17], -0.0783; in test [18], 0.586; in test [19], 0.777; in [20], 0.824. The z-score in [4] was -0.282 (inactive); in [12], -0.262.

Source of the values: PubChem BioAssay.
